Screening results: PubChem, Sanford-Burnham Center for Chemical Genomics
eIF4H FP inh: human eIF4H binding inhibitors, primary screen, translation initiation inhibitor project, biochemical, uHTS, fluorescence polarization; AID 2012, 2009; Eukaryotic translation initiation factor 4H (Homo sapiens), Q15056; eIF4H fluorescence polarization binding assay; 0.94% of 290,000 active; inhibition, % at 35 µM;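 also: calls also rest on retests at 20 µM and on dose response follow-up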
MLLE-PAM2 inh: inhibitors of PABP1 MLLE–PAM2 peptide binding, primary screen, biochemical, fluorescence polarization, FITC-PAM2, GST-MLLE; inhibition, % at 20 µM; 0.36% of 360,000 active; in the data active = inhibition above about 35%, passing the limit was not always enough;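 also: plate controls were DMSO wells with GST-MLLE for no effect and wells lacking GST-MLLE protein for full effect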
PABP FP inh: PABP poly(A) RNA binding inhibitors, primary screen, biochemical, fluorescence polarization, uHTS | 1% of 290,000 active | AID 2014, 2009 | Polyadenylate-binding protein 1 (Homo sapiens), P11940 | calls only at 35 µM;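 also: calls also rest on retests at 20 µM and on dose response follow-up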
PHOSPHO1 block: PubChem AID 1565; Phosphoethanolamine/phosphocholine phosphatase (Homo sapiens), Q8TCT1; recombinant PHOSPHO1, absorbance phosphatase assay; inhibition, % at 13.3 µM; 1.1% of 290,000 active; in the data active = inhibition above about 60%
Target sequence (Q8TCT1 whole entry, looked up): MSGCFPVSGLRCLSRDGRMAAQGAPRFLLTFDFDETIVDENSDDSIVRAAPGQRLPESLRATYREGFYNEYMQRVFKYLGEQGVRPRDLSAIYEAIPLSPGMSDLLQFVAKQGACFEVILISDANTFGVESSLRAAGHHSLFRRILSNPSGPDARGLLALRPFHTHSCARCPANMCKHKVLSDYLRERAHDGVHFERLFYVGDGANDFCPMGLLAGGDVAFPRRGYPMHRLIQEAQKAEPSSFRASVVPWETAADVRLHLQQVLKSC
A3A deaminase: APOBEC3A ssDNA deaminase inhibitors, primary screen, selectivity assay for APOBEC3G inhibitor project, biochemical, FAM/TAMRA oligo cleavage fluorescence | DNA dC->dU-editing enzyme APOBEC-3A (Homo sapiens), P31941 | recombinant A3A, FAM/TAMRA ssDNA deamination fluorescence | inhibition, % at 20 µM | 0.41% of 330,000 active;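 active = at least 40% inhibition at 20 µM here, with at most 30% in a related deaminase screen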;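 also: plate controls were A3A with DMSO for no effect and wells lacking A3A enzyme for full effect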
Target sequence (P31941 whole entry, looked up): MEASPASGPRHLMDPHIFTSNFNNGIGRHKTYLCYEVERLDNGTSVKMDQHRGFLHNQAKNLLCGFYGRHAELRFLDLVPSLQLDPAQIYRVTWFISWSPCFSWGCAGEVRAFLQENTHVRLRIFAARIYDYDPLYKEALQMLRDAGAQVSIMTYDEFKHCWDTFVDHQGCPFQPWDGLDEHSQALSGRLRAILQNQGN
A3G deaminase: APOBEC3G DNA deaminase inhibitors, primary screen, biochemical, fluorescence, single-stranded DNA substrate, uHTS. DNA dC->dU-editing enzyme APOBEC-3G (Homo sapiens), Q9HC16. recombinant A3G, ssDNA deamination FAM/TAMRA fluorescence. inhibition, % at 20 µM. 0.28% of 330,000 active. AID 493012, 2011;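 active = inhibition of at least 40% at 20 µM, with no more than 30% in the related APOBEC3A deaminase screen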;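 also: plate controls were DMSO wells with A3G for no effect and wells lacking A3G enzyme for full effect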
A3G conf: APOBEC3G deaminase inhibitor retest, confirmation, biochemical, fluorescence, single-stranded DNA substrate, single concentration; shares compounds with A3G deaminase; 72% of 890 active; AID 493152, 2011; recombinant A3G ssDNA deaminase, UDG/FAM-TAMRA fluorescence; inhibition, % at 20 µM;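 active = inhibition reaching a set limit in any replicate at 20 µM, the limit being 80% of the first screen's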
UDG ctr A3G: E. coli UDG inhibitors, confirmation, counter-screen for APOBEC3G inhibitor project, biochemical, single concentration, fluorescence, FAM/TAMRA oligo; shares compounds with A3G deaminase; UDG counterscreen; inhibition, % at 20 µM; 710 tested, under 10 active; AID 504715, 2011;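 active = compounds giving 40% or more inhibition at 20 µM in any one of the three replicates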;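 also: plate controls were DMSO wells with UDG and oligo for no effect and DMSO wells lacking both for full effect; inhibitors lower the FAM signal released by uracil excision and alkaline cleavage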
* marks the source's active call; other numbers are inactive results; i = inactive; nt = no result given; + = active, no number. Most compounds without a hit are left out; they make up all but 2.6% or so of the library. Unless noted, no rule for the calls is given here.

SMILES	eIF4H FP inh	MLLE-PAM2 inh	PABP FP inh	PHOSPHO1 block	A3A deaminase	A3G deaminase	A3G conf	UDG ctr A3G
C=CCn1c(-c2sc3nc(C)cc(C)c3c2N)n[nH]c1=S	-7.8	-10.8	i	-48.3	-3.5	49.3*	77.1*	-4.8
O=S(=O)(c1ccccc1)N(F)S(=O)(=O)c1ccccc1	nt	24.4	nt	nt	0.7	46.5*	53.1*	-2.3
Nc1ccccc1Sc1nc2ccccc2[nH]1	9.0	39.4*	i	55.5	0.2	56.6*	1.5	nt
Cc1cc(=S)[nH]c2c(C)cccc12	-6.7	29.9	i	97.5*	-1.8	78.7*	-0.9	-5.9
Cn1nc(C(=O)N2CCC(C(N)=O)CC2)c2c1-c1ccccc1SC2	-2.5	16.0	i	25.4	0.6	-8.3	nt	nt
COc1cccc(OCCn2cc(C(=O)c3ccco3)c3ccccc32)c1	5.0	-3.7	i	23.5	-0.4	-3.3	nt	nt
CCN(CC)c1ccc(C2C(C(=O)OCCOC(C)C)=C(C)NC3=C2C(=O)CCC3)cc1 (stereo not given)	-4.6	4.7	i	6.2	-3.1	-3.4	nt	nt
S=c1[nH]c(-c2ccccc2)cn1/N=C/c1cccnc1	2.8	21.5	i	43.2	-9.1	50.5*	73.2*	1.6
COc1cc(/C=N/n2c(-c3ccccc3)n[nH]c2=S)cc(OC)c1O	-5.5	1.9	i	37.4	-9.6	48.3*	63.8*	-7.2
CC(C)CC1NC(=O)N(CC(=O)Nc2cc(F)ccc2F)C1=O (stereo not given)	nt	-3.1	nt	nt	-0.1	-8.4	nt	nt
COc1ccc(CNC(=O)CCn2c(C)csc2=O)cc1	nt	12.4	nt	nt	-3.9	-9.4	nt	nt
S=C(c1ccc(-c2cccc(Cl)c2)o1)N1CCOCC1	6.0	26.1	i	5.8	-2.8	43.3*	26.4	0.0
CCOC(=O)c1sc(NC(=O)CSc2n[nH]c(-c3ccccc3)n2)c(C#N)c1C	3.8	5.3	i	76.6*	2.3	46.8*	32.3*	-2.3
COc1ccccc1NC(=O)/C=C\c1ccco1	6.1	7.1	i	27.0	-0.6	-5.3	nt	nt
O=C(NCc1nnc(SCC(=O)N2CCCCCC2)o1)c1ccco1	-0.6	6.5	i	16.0	-0.9	77.3*	2.7	6.1
Cc1ccc(C)c(NC(=O)CCC(=O)N2CCOc3ccccc32)c1	-2.0	-10.0	i	15.1	-1.3	-1.3	nt	nt
O=S(=O)(Nc1ccc(O)c(NS(=O)(=O)c2ccccc2)c1)c1ccccc1	-9.4	11.2	i	23.3	1.7	50.2*	69.0*	-2.1
Cc1ccc(C(=O)Nc2sc(C)c(C)c2C(=O)c2ccccc2)cc1	-1.2	21.8	i	-18.9	3.0	40.3*	29.4*	-2.6
Cc1c(/C=N/Nc2ccc(F)cc2)c(O)n(C)c(=O)c1C#N	80.7	4.2	+	-33.3	-1.1	63.6*	-1.0	-3.0
Cc1ccc(C)c(C(=O)CCC(=O)OCn2nnc3ccccc3c2=O)c1	nt	0.3	nt	nt	1.1	1.5	nt	nt
CC(C)NC(=O)c1ccc2c(c1)N(CC(=O)N1CCCCC1)C(=O)C(C)(C)O2	17.8	0.5	i	-8.0	-2.8	-1.4	nt	nt
Cc1cc(S(=O)(=O)N2CCOCC2)ccc1NC(=O)c1ccc(F)cc1	0.6	-7.5	i	8.5	8.2	2.4	nt	nt
Cn1c(CSc2nc3ccccc3s2)n[nH]c1=S	-16.5	5.2	i	72.8*	6.3	48.0*	57.5*	-3.1
